Laboratory results: publication PMC4336329 (PLoS ONE, 2015)
In all, about 310,000 compounds went through this assay and about 14,000 (4.5%) showed an effect of 50% or more. The effect is printed as a negative number. For the sample, strong results were picked, then their nearest neighbours and some compounds at random.

target: human ether-à-go-go-related gene (hERG) potassium channel (human, UniProt Q12809); experiment: primary screen, population patch clamp on CHO cells stably expressing hERG; higher = less effect of the substance
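Note: peak tail current of the secondary pulse compared with the same well before compound.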

human ether-à-go-go-related gene (hERG) potassium channel, sequence (Q12809 whole entry, looked up): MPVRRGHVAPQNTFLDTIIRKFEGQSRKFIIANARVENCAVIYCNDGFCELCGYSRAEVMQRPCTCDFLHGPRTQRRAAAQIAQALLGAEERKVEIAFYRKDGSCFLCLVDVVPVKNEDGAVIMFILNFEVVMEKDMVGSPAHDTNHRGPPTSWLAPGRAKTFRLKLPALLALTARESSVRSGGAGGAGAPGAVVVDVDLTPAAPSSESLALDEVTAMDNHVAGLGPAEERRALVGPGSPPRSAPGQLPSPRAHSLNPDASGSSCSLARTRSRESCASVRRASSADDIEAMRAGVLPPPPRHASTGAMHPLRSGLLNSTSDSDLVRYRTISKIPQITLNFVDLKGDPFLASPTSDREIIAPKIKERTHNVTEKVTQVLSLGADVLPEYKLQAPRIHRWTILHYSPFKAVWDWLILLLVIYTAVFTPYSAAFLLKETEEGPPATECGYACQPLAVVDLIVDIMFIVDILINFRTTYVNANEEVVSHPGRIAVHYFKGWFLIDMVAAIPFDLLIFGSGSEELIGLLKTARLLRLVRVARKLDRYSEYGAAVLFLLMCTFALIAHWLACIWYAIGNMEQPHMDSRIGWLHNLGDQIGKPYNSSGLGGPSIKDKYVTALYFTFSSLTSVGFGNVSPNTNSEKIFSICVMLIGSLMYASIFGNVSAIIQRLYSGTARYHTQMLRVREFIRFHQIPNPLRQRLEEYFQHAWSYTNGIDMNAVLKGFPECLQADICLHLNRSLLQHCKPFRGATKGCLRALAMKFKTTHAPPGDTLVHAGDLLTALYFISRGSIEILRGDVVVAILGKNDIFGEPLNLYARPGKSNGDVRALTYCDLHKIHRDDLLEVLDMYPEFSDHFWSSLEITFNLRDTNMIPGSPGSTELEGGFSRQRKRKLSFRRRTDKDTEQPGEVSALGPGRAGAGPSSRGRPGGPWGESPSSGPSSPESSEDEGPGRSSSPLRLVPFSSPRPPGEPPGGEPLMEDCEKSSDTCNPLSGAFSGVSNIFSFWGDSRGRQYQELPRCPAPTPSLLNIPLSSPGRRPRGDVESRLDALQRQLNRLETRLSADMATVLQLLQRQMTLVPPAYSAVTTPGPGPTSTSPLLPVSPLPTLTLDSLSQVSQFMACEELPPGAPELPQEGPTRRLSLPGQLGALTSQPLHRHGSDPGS

| Compound | hERG current change (%, negative = inhibition) at 10uM [%] |
| --- | --- |
| CCOC(=O)C1(CCCc2ccccc2)CCN(C(=O)CN2C(=O)CSC2=O)CC1 | -4.63 |
| CCc1ccc2[nH]c(=O)c(CN(CCN3CCCC3)C(=O)NC3CCCCC3)cc2c1 | -40.9 |
| O=C(NCCc1nc2ccccc2[nH]1)/C(=C/c1ccco1)NC(=O)c1ccco1 | -17.3 |
| O=c1nc2ccccc2c2n1CC(CN1CCN(c3ccc(F)cc3)CC1)N2 (centres unmarked) | -68.6 |
| CN1C(=O)/C(=C/c2cccc(Cl)c2)Sc2ccc(C(=O)N3CCCC3)cc21 | -49.7 |
| Cc1c(CN2CCC(CO)(CCOc3ccccc3)CC2)c(=O)n(-c2ccccc2)n1C | -5.7 |
| COc1ccc2oc(C(=O)NN3C(C)CCCC3C)c(C)c2c1 (centres unmarked) | 16.1 |
| COC(=O)CCC(=O)N1CCCC(N2CCN(c3cccc(C(F)(F)F)c3)CC2)C1 (centres unmarked) | -35.8 |
| Cc1n[nH]c(=S)n1-c1cccc(Cl)c1 | 19.7 |
| Cc1ccc(C(=O)c2oc3ccccc3c2N)cc1 | -7.77 |
| CCn1c(SCC(=O)NC(=O)NC(C)(C)C)nc2ccccc21 | 4.41 |
| O=C(CSc1nnnn1-c1ccccc1)NCC1(N2CCCCC2)CCCCC1 | -62.3 |
| CCOC(=O)/C(C#N)=N/Nc1ccc(S(=O)(=O)N2CCc3ccccc32)cc1 | 2.18 |
| Cc1cc(C)nc(N2CCC(C(=O)NNC(=O)Cc3ccccc3)CC2)n1 | 8.85 |
| CCCCCCCNC(=O)c1cc(-c2ccncc2)nc2ccccc12 | 7.84 |
| Cc1cccc(Nc2c3c(nc4ccccc24)CCC3)c1.Cl | -71.5 |
| O=C(Cc1ccccc1)N1CCN(C2CCCC2)CC1 | 0.401 |
| COc1ccc([C@@H]2[C@@H]3C(=O)N(C(C)(C)C)C(=O)[C@@H]3[C@]3(Cc4ccccc4)C(=O)N(c4ccc(C)cc4)C(=O)N23)cc1 | 2.04 |
| O=C(c1cccc(C(F)(F)F)c1)C1CCCN(Cc2ncc[nH]2)C1 (centres unmarked) | 0.0209 |
| CCC1(C)CC(C(N)=S)CCO1 (centres unmarked) | 27.4 |
| Cn1ncc([N+](=O)[O-])c1C(=O)Nc1nc2ccccc2n1CCN1CCCCC1 | -25.1 |
| Cc1ccc(C)c(OCC(O)CNC2CCCC2)c1.Cl (centres unmarked) | 8.8 |
| COc1ccc(OC)c(CNc2ncc(-c3cccc([N+](=O)[O-])c3)n2C)c1.O=C(O)C(=O)O | -54.8 |

| Compound | hERG current change (%, negative = inhibition) at 10uM [%] |
| --- | --- |
| COc1ccc(-n2nnnc2SCC(=O)Nc2cc(OC)c([N+](=O)[O-])cc2C)cc1 | 42.4 |
| Cc1cc(OCC(O)CN2C(C)CCCC2C)ccc1C(C)C (centres unmarked) | -32.4 |
| CCCCCn1c(N)c(C(=O)NCCN2CCOCC2)c2nc3ccccc3nc21 | -17.1 |
| Cc1cccc(Nc2ncnc(N)c2[N+](=O)[O-])n1 | 17.8 |
| Cc1ccc(CN2CCN(CC(=O)N=Nc3c(O)[nH]c4ccccc34)CC2)cc1 | -73.5 |
| O=c1c2cc(NC(=S)NCCCN3CCC(Cc4ccccc4)CC3)ccc2nc2n1CCCCC2 | -82.1 |
| COc1ccccc1Cn1c(=S)[nH]c2ccccc2c1=O | 32.7 |
| O=C(NCCN1CCN(c2ccccc2F)CC1)c1cccn2c(=O)c3ccccc3nc12 | -71.5 |
| Cc1ccc(NC(=O)c2ccc(C)c(S(=O)(=O)N3CCOCC3)c2)nc1 | -6.9 |
| COc1ccc(/C=C(\NC(=O)c2ccco2)C(=O)NCCc2nc3ccccc3[nH]2)cc1 | -42.6 |
| Cc1ccc(CCN2CC(C(=O)O)CC2=O)cc1 (centres unmarked) | -0.636 |
| O=C(N/C(=C/c1ccc(Br)cc1)C(=O)N1CCOCC1)c1ccc(Br)o1 | -70.2 |
| CCNc1nc(CC)nc2c1oc1ccccc12.Cl | -11.5 |
| CCOc1cc(/C=N/O)cc(Br)c1OCC(=O)NCc1ccccc1 | 1.7 |
| CCS(=O)(=O)N1CCCC(C(=O)c2ccc(OC)cc2C)C1 (centres unmarked) | 28.9 |
| O=C(O)c1cc2c(s1)-c1ccccc1OC2 | 9.73 |
| CN(C)C/C=C(/c1ccc(Br)cc1)c1cccnc1.Cl | -71.5 |
| COc1ccc(-c2cnnc(N/N=C/c3ccc(OC)c(OC)c3)n2)cc1 | -35.7 |
| Cc1cccc(N(CC(=O)N2CCOCC2)S(C)(=O)=O)c1 | 6.69 |
| Br.N=c1n(CCN2CCOCC2)c2ccccc2n1Cc1ccccc1Br | -72.9 |
| CN(C)C=O.O=C(NCCc1ccccc1)c1oc2ccccc2c1COc1ccccc1 | 12.4 |
| CCc1ccc(OC(=O)c2cccnc2)cc1 | 21.6 |
| FC(F)Oc1ccc(NC(=S)NCc2cccnc2)cc1 | -2.69 |

| Compound | hERG current change (%, negative = inhibition) at 10uM [%] |
| --- | --- |
| COc1ccc(Cl)cc1NC(=O)CN(C)Cc1ccc(OC)c(OC)c1 | -9.72 |
| O=C(Nc1ccncc1)C1CCN(S(=O)(=O)c2ccccc2)CC1 | 3.04 |
| COC(=O)c1ccc(-n2cc(-c3ccc(OC)cc3)[nH]c2=S)cc1 | 33.1 |
| CCN(CC)CCn1c(NC(=O)c2ccc(C(F)(F)F)cc2)nc2ccccc21 | -25.7 |
| CCc1ccc(NC(=O)C2CCN(c3ncnc4c3nc3n4CCCCC3)CC2)cc1 | -6.35 |
| Cc1c(C(=O)NCCN2C(=O)S/C(=C\c3cccnc3)C2=O)cccc1[N+](=O)[O-] | -45.1 |
| O=C(NCC1OCCCN1S(=O)(=O)c1cc(F)ccc1F)C(=O)NC1CCCCC1 (centres unmarked) | -3.8 |
| Cc1c(N/C=C/C(=O)C(F)(F)F)c(=O)n(-c2ccccc2)n1C | 20.2 |
| OCCC#Cc1ccc(CN2CCN(Cc3ccccc3)C(CCO)C2)cc1 (centres unmarked) | -15 |
| COc1cc(C)c(NC(=S)Nc2cccc(Cl)c2C)cc1OC | 11.1 |
| C=CCn1c(SCc2cccc(OC)c2)nnc1-c1ccncc1 | -15.5 |
| c1nc(Nc2ccc(N3CCOCC3)cc2)c2ccsc2n1 | -7.59 |
| O=C(O)c1cc(S(=O)(=O)NC2CCCc3ccccc32)ccc1O (centres unmarked) | 13.5 |
| COc1ccc(OC)c(CCNC(=O)Cn2nc(C)c3c(C)n(-c4ccccc4)nc3c2=O)c1 | 5 |
| O=C(CCN1C(=O)C2C3C=CC(C3)C2C1=O)N1CCN(c2cccc(Cl)c2)CC1 (centres unmarked) | -38.4 |
| O=C(Nn1c(C2CC2)nc2ccccc2c1=O)c1ccco1 | -8.14 |
| CCN1CCN(C2=C(NS(=O)(=O)c3ccccc3)C(=O)c3ccccc3C2=O)CC1 | -5.21 |
| CCOC(=O)C1CCN(C(c2ccccn2)c2c(C)[nH]c3ccccc23)CC1 (centres unmarked) | -19.8 |
| Cc1ccc(S(=O)(=O)N2CCCCC2)cc1NC(=O)COC(=O)CNC(=O)c1cc(Cl)cc([N+](=O)[O-])c1 | -51.4 |
| COc1ccc(NC(=O)c2ccc(COCC(F)(F)C(F)F)cc2)cc1OC | 7.39 |
| Cc1ccc(C(C)(C)C)c(OCCCn2ccnc2)c1.O=C(O)C(=O)O | -16.6 |
| COc1ccc(OCC(=O)Nc2c(C(=O)N3CCN(C)CC3)oc3ccccc23)cc1 | -42 |
| O=C(CSc1ccc2nnc(-c3ccccn3)n2n1)N1CCOCC1 | -24.5 |

| Compound | hERG current change (%, negative = inhibition) at 10uM [%] |
| --- | --- |
| CCOC(=O)c1cc(NC(=O)COc2ccc([N+](=O)[O-])cc2)cc(C(=O)OCC)c1 | -12.9 |
| CCn1c(-c2csc(C(C)C)c2)n[nH]c1=S | 37.1 |
| COc1ccc(OCC(=O)N/N=C/c2ccncc2)cc1 | 17.9 |
| CO/N=C/c1ccc(N2CCN(C(=O)c3ccc(C)cc3)CC2)c([N+](=O)[O-])c1 | -74.9 |
| CCCCc1ccc(NC(=O)CSc2nc(=O)n(CCN3CCOCC3)c3c2CCC3)cc1 | -66.5 |
| COc1ccc(OC)c(CNC(=O)C(C)n2nc(C)c3c(C)n(-c4ccccc4)nc3c2=O)c1 (centres unmarked) | -7.41 |
| O=C(NCCOc1ccc2ccccc2c1)c1cncc(Br)c1 | 3.79 |
| Cc1ccc(NC(=O)CSc2ccc(-c3cccnc3)nn2)cc1 | -12.3 |
| CC(Oc1ccc2c3c(c(=O)oc2c1)CCC3)C(=O)NC1CCN(Cc2ccccc2)CC1 (centres unmarked) | -47.9 |
| COc1ccc(CN2CCC(CO)(CCOc3ccccc3)CC2)c(OC)c1C | -83.5 |
| Cc1cccc(NC(=O)COC(=O)c2ccc([N+](=O)[O-])o2)c1C | 8.7 |
| COc1cccc(OC)c1OCCCN1CCC(Cc2ccccc2)CC1.O=C(O)C(=O)O | -80.6 |
| CCN1CCN(C(=S)Nc2sc(C)c(-c3ccccc3)c2C(=O)OC)CC1 | 15.3 |
| CC(C(=O)N1CCCc2c1c(=O)oc1ccc(O)cc21)N1CCc2ccccc2C1 (centres unmarked) | -56.5 |
| CC(C)N(Cc1nccn1C)C(=O)c1cc(COc2ccc3ncccc3c2)on1 | 9.33 |
| O=C(Cc1ccc(F)cc1)NC1CCS(=O)(=O)C1 (centres unmarked) | 9.36 |
| COc1ccccc1CN1CCCCC1C(=O)O (centres unmarked) | 9.48 |
| C/C(=N\Nc1ncc(Cl)cc1Cl)c1ccc(C#N)cc1 | -4.88 |
| Cc1cc(NCCCn2ccnc2)n2nc(C)c(-c3ccccc3)c2n1 | -72.8 |
| O=S1(=O)N=C(N/N=C/c2ccco2)c2ccccc21 | 13.1 |
| Cc1ccc(N(Cc2ccccc2)C(=O)c2cccc(S(=O)(=O)N3CCOCC3)c2)cc1 | -74.5 |
| Cc1ccc2c(c1)N(C(=O)CCC(=O)NCCCN1CC(C)CC(C)C1)CCO2 (centres unmarked) | -56.2 |
| O=C(Nc1cccc(S(=O)(=O)N2CCCC2)c1)c1ccc2ccccc2n1 | 20.9 |
